Results as given in PubChem BioAssay AID720690 (Broad Institute, 2013).
Entries with a potency or affinity are not part of this list. The source made the active and inactive calls.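 Rule for the calls: active = every repeat run showing a signal drop whose fitted half-maximal concentration is at most twice the top tested concentration; inconclusive = repeat runs disagree, or flat partial drop, or poor fit; inactive = the rest.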

assay: HEK293T cytotoxicity, dose response, cytotoxicity control for miR-122 modulator project, cell-based, activator set, cherry-pick (AID 720690); settings: HEK293T viability, CellTiter-Glo luminescence, 48 h; series mostly up to 26 µM; activity change, negative = cytotoxicity: at the top concentration;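 note: 0% = neutral control wells and -100% = MG132 cytotoxic control wells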

Structure (SMILES) | activity change, negative = cytotoxicity | outcome
Cc1cccc(NC(=O)Nc2ccc3c(c2)C(=O)N(C)[C@H]2CC[C@@H](CC(=O)NCc4ccccc4Cl)O[C@H]2CO3)c1 | -11.4% (inactive) | 
COCCN(C[C@H]1[C@H](c2ccccc2)[C@@H](CO)N1C(=O)C1CCC1)C(C)=O | -1.76% [at 23.5 µM] (inactive) | 
C[C@@H]1CN([C@@H](C)CO)S(=O)(=O)c2ccc(C3=CCCC3)cc2O[C@@H]1CN(C)C(=O)c1ccc(F)cc1 | -11.3% (inactive) | 
CC(=O)N1[C@H](CO)[C@@H](c2ccccc2)[C@H]1CN(C)C(=O)CN1CCOCC1 | -3.31% (inactive) | 
CCCNC(=O)N1[C@H](CO)[C@@H](c2ccccc2)[C@H]1CNC(=O)c1ccccc1 | -2.24% (inactive) | 
COc1cc2nc(C3CCC3)n(NC(=O)C3CCCC(OC)C3)c(=O)c2cc1OC (centres undefined) | 7.08% (inactive) | 
O=C(NC[C@@H]1N[C@@H](CO)[C@H]1c1ccccc1)C1CCC1 | -1.63% (inactive) | 
COC(=O)C[C@@H]1CC[C@@H]2[C@H](COc3ccc(NS(=O)(=O)c4ccc(F)cc4)cc3C(=O)N2C)O1 | -7.83% (inactive) | 
O=C(CC(F)(F)F)N1C[C@@H]2[C@H](c3ccccc31)[C@@H](CO)N2C(=O)C1CCCC1 | -4.51% (inactive) | 
Cc1cc(C)cc(NC(=O)Nc2ccc3c(c2)C(=O)N(C)[C@@H]2CC[C@H](CC(=O)O)O[C@@H]2CO3)c1 | 5.14% (inactive) | 
C/C=C/c1ccc([C@H]2[C@H](CO)N[C@H]2CN(C)S(=O)(=O)c2ccccc2)cc1 | -14.5% (inactive) | 
CN1C(=O)c2cc(NC(=O)c3cccs3)ccc2OC[C@@H]2O[C@@H](CC(=O)NCCN3CCCCC3)CC[C@H]21 | 1.91% (inactive) | 
COc1cc(NC(=O)c2c(F)c(F)c(F)c(F)c2F)c(OC)cc1Cl | 4.98% (inactive) | 
Cc1cc(C(F)F)n2ncc(C(=O)NCCc3ccccc3Cl)c2n1 | -0.237% (inactive) | 
CNC(=O)C[C@@H]1CC[C@H]2[C@@H](COc3ccc(NC(=O)NC(C)C)cc3C(=O)N2C)O1 | -0.66% [at 23.5 µM] (inactive) | 
CO[C@@H]1CN(C)C(=O)c2ccc(NC(=O)Nc3ccc(C(F)(F)F)cc3)cc2OC[C@H](C)NC[C@H]1C | -12.8% (inactive) | 
O=C(NCC(c1cccnc1)N1CCOCC1)NC1CCCCC1 (centres undefined) | 0.711% (inactive) | 
CCOc1ccc(CCNC(=O)C2CCN(S(=O)(=O)N3CCC(C)CC3)CC2)cc1OCC | 23% (inactive) | 
CC(=O)N1[C@H](CN(C)S(=O)(=O)c2ccccc2)[C@H](c2ccccc2)[C@@H]1CO | -9.41% (inactive) | 
Cc1nn(C)cc1NC(=O)C[C@@H]1CC[C@@H]2[C@H](COc3ccc(NC(=O)Nc4cccc(Cl)c4)cc3C(=O)N2C)O1 | 5.79% (inactive) | 

Structure (SMILES) | activity change, negative = cytotoxicity | outcome
COCC(=O)N(C)C[C@H]1[C@H](c2ccccc2)[C@@H](CO)N1C(=O)NC(C)C | -5.13% (inactive) | 
COC(=O)c1nn(-c2ccccc2)c(Sc2ccc(Cl)cc2)c1/C=N/O | 37% (inactive) | 
C[C@H]1CN([C@@H](C)CO)C(=O)c2cc(-c3ccc(C#N)cc3)cnc2O[C@H]1CN(C)C(=O)Nc1ccc(C(F)(F)F)cc1 | -12.8% (inactive) | 
COCC(=O)NC[C@H]1[C@@H](c2ccc(C3=CCCC3)cc2)[C@@H](CO)N1C(=O)C1CC1 | -4.55% (inactive) | 
CCC(=O)N1[C@H](CO)[C@@H](c2ccccc2)[C@@H]1CN(C)C(=O)CN1CCOCC1 | 2.2% [at 23.5 µM] (inactive) | 
COc1ccc(S(=O)(=O)Nc2cc(C)cc(C)n2)c2ccccc12 | 16.4% (inactive) | 
Cc1ccc(-c2noc(CCC(=O)Nc3ccccc3C)n2)cc1 | 1.33% (inactive) | 
Cc1cc(C)c2c(c1)/C(=C/C(=O)c1ccc(Br)s1)C(=O)N2 | 4.2% (inactive) | 
COCC(=O)N1[C@H](CO)[C@H]2c3ccccc3N(C(=O)c3ccccc3F)C[C@H]21 | -7.76% [at 23.5 µM] (inactive) | 
CN1C(=O)c2cc(NC(=O)c3cccs3)ccc2OC[C@H]2O[C@@H](CC(=O)N3CCCCC3)CC[C@H]21 | -11% (inactive) | 
Cc1ccc(-n2c(Cc3ccccc3)n[nH]c2=S)cc1 | 13.4% (inactive) | 
C[C@H](CO)N1C[C@H](C)[C@@H](CN(C)Cc2ccc(Oc3ccccc3)cc2)Oc2ncc(-c3cncnc3)cc2C1=O | -8.03% (inactive) | 
COCCNC(=O)C[C@H]1CC[C@@H]2[C@H](COc3ccc(NC(=O)c4cnccn4)cc3C(=O)N2C)O1 | -7.42% [at 23.5 µM] (inactive) | 
C/C=C/c1ccc([C@H]2[C@@H](CO)N(C(=O)CC)[C@H]2CNC(=O)CC)cc1 | -1.2% (inactive) | 
CC(C)C(=O)Nc1ccc2c(c1)C(=O)N(C)[C@@H]1CC[C@H](CC(=O)NCC3CC3)O[C@H]1CO2 | 9.2% [at 23.5 µM] (inactive) | 
CN1C(=O)c2cc(NC(=O)c3cccc(F)c3)ccc2OC[C@@H]2O[C@H](CC(=O)NC3CCC3)CC[C@@H]21 |  | inactive
CN1C(=O)c2cc(NC(=O)c3cccs3)ccc2OC[C@H]2O[C@H](CC(=O)NCCN3CCCCC3)CC[C@@H]21 | 4.88% (inactive) | 
CN(C[C@H]1[C@H](c2ccccc2)[C@@H](CO)N1CC1CC1)C(=O)c1cccc(F)c1 | -1.25% [at 23.5 µM] (inactive) | 
CCN(CC)CCNc1nc(-c2ccccc2)nnc1C(F)(F)F | -4.86% (inactive) | 
